Reference: PubChem BioAssay (NCI)
Compounds without any hit were thinned out: in the full panel of roughly 83,000, 20% have a hit.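 Interpretation: 100, growth as untreated; towards 0, rising growth inhibition; 0, no net growth; 0 to -100, cell death. Compounds scoring below 10 were considered active.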 Values without a mark were called inactive. Calls of active or inactive are those of the source.

Legend:
Assay in all cases: NCI-60 one-dose screen, 48 h (100 = growth as untreated, 0 = no growth, -100 = all killed)
Conditions in all cases: 10 µM unless noted
T-47D breast = test system: T-47D breast
BT-549 breast = test system: BT-549 breast
MDA-MB-435 melanoma = test system: MDA-MB-435 melanoma
SW-620 colon = test system: SW-620 colon
MCF7 breast = test system: MCF7 breast
HCT-116 colon = test system: HCT-116 colon
HCC-2998 colon = test system: HCC-2998 colon
KM12 colon = test system: KM12 colon

Structure (SMILES)	growth (T-47D breast)	growth (BT-549 breast)	growth (MDA-MB-435 melanoma)	growth (SW-620 colon)	growth (MCF7 breast)	growth (HCT-116 colon)	growth (HCC-2998 colon)	growth (KM12 colon)
CCN(CC)CCNc1ccc([N+](=O)[O-])c2sc3ccccc3c(=O)c12	45.5%	72%	18.4%	-5.78% (active)	8.95% (active)	17.9%	36.6%	22.9%
COC1=CC(=O)c2c(O)c3c(c(O)c2C1=O)CC(C)(O)OC3 (configuration not stated)	0.836% (active)	28.1%	-95% (active)	16.6%	-27.1% (active)	-27.6% (active)	-20.5% (active)	9.83% (active)
COc1cc(OC)c(/C=C/c2c3ccccc3cc[n+]2C)c(OC)c1	13%	17.8%	2.01% (active)	28.2%	12.9%	18.5%	21.8%	6.03% (active)
CC1=CC(=O)C=CC1(C)C(Cl)(Cl)Cl (configuration not stated)	89.8%	103%	105%	96.7%	92.6%	89.9%	98.6%	108%
O=C(NNc1ccccc1)OCc1ccccc1	69%	83.1%	34.1%	54.3%	104%	66%	75.4%	19.8%
S=C=Nc1ccc(N2CCOCC2)cc1	74.3%	97.1%	92%	103%	79.3%	86.6%	99.3%	103%
CCOc1ccc(Nc2nc3c(s2)C(=O)c2ccccc2C3=O)cc1	59%	87.4%	-80.2% (active)	70%	42.9%	52.7%	118%	81.4%
CCC1C[N+]2=C(c3cc(OC)c(OC)cc3CC2)c2c1cc1n2CCc2cc(OC)c(OC)cc2-1 (configuration not stated)	6.69% (active)	26.7%	5.51% (active)	48.8%	9.71% (active)	40.4%	34%	7.73% (active)
OC(c1cc(-c2ccc(Cl)cc2)nc2c(Cl)cccc12)C1CCCCN1 (configuration not stated)	-82.9% (active)	73.6%	-78.8% (active)	-86.2% (active)	-88.7% (active)	-28.8% (active)	-68.9% (active)	-89% (active)
Cc1ccc(NC2=CC(=O)C(=O)c3ccccc32)cc1	21.1%	-41.1% (active)	-80.5% (active)	-19.6% (active)	-57.4% (active)	-26.9% (active)	28.4%	22.1%
CCC(=O)c1cc([N+](=O)[O-])c(Br)s1	-46.2% (active)	108%	96.9%	35.4%	62.6%	1.06% (active)	92.7%	93.8%
O=C(OC12CC3CC(CC(C3)C1)C2)c1ccc(NCc2cc(O)ccc2O)cc1	-70% (active)	-81.6% (active)	-46% (active)	-53.8% (active)	6.06% (active)	-82.9% (active)	-73.6% (active)	-60.7% (active)
CCCCCCC1N=C(N)N=C(N)N1c1cccc(Cl)c1 (configuration not stated)	51.8%	25.2%	24.1%	27%	22.4%	16.6%	10.3%	18.6%
CC(C)(C)c1ccc(O)c(Br)c1	103%	102%	92.1%	92.4%	95.3%	93.2%	98%	104%
O=C1C=CC(=O)N1c1ccc(O)cc1	83.3%	103%	107%	95.6%	102%	106%	105%	109%
N#CC(I)CS(=O)(=O)c1ccccc1 (configuration not stated)	44.6%	97%	109%	26.3%	91.5%	-10.5% (active)	107%	96.1%
O=Nc1ccc2ccccc2c1O	51.5%	100%	-73.9% (active)	61.8%	69.9%	6.58% (active)	103%	79.3%

Structure (SMILES)	growth (T-47D breast)	growth (BT-549 breast)	growth (MDA-MB-435 melanoma)	growth (SW-620 colon)	growth (MCF7 breast)	growth (HCT-116 colon)	growth (HCC-2998 colon)	growth (KM12 colon)
CCc1oc2ccccc2c1C(=O)c1cc(Br)c(O)c(Br)c1	62.1%	35.4%	-11.1% (active)	61.4%	69.2%	73.5%	85.9%	77.5%
O=[N+]([O-])CC(O)c1ccccc1 (configuration not stated)	100%	112%	91.1%	105%	81.1%	78.6%	98.9%	97.4%
Cc1cc(C(N)=O)cc(C)c1C(=O)OCCCl	95.8%	111%	98%	103%	101%	97%	95.8%	93.6%
O=C(c1ccccc1)N(CCCl)C(=O)N(CCCl)C(=O)c1ccccc1	86%	100%	102%	110%	101%	90%	104%	102%
CN(C)c1ccc(/C=C/c2cc[n+](C)c(/C=C/c3ccc(N(C)C)cc3)c2)cc1	-2.17% (active)	18.9%	-48.7% (active)	9.01% (active)	-6.46% (active)	9.38% (active)	12.4%	-55.6% (active)
O=C1Nc2ccc(Br)cc2C1=O	96.2%	105%	98.3%	86%	91.5%	94.2%	111%	96.7%
COc1ccc(NC(=O)/C(=C/N2C(=O)/C(=C/c3ccc(OC)c(OC)c3)NC2=S)C(C)=O)cc1	19.1%	55.2%	72.2%	83.6%	40.9%	73.7%	88.7%	95.1%
Nc1ccc(-c2ccc(N)c(S(=O)(=O)O)c2)cc1S(=O)(=O)O	106%	113%	115%	107%	104%	107%	113%	103%
Cc1nn(CCO)c(C)c1N=[N+]([O-])c1c(C)nn(CCO)c1C	-3.43% (active)	50.5%	-25.4% (active)	-61.2% (active)	4.45% (active)	-81.9% (active)	109%	81%
O=C(c1ccccc1)C(Br)C(Br)c1ccccc1 (configuration not stated)	31%	101%	74.6%	-76.9% (active)	31.3%	-95.7% (active)	93.3%	55.1%
Cc1onc(-c2ccccc2)c1C(=O)N/N=C/c1cc(Cl)cc(Cl)c1O	42%	33.8%	45.2%	35.3%	18.8%	21%	17.1%	30.6%
Oc1cc(Cl)ccc1Cc1ccc(Cl)cc1O	29.2%	33.9%	46.2%	81.2%	68.3%	41.7%	88.1%	98.7%
O=C1/C(=C/c2ccccn2)CCc2ccccc21	84.9%	106%	88.5%	85.5%	59.4%	90.4%	100%	86.9%
CCCCOS(=O)(=O)c1ccccc1	106%	103%	95.8%	110%	102%	108%	117%	109%
CCN(CC)c1ccc(/C=C\C(=O)c2ccc(NC(C)=O)cc2)cc1	76.3%	94.8%	10.9%	42.5%	71.3%	58.6%	77.9%	48.1%
COC1CC(C)C(OC)c2cc(O)cc(c2O)NC(=O)/C(C)=C/C=C\C(C)C(OC(N)=O)/C(C)=C\C(C)C1OC (configuration not stated)	1.33% (active)	-44.8% (active)	12.7%	2.74% (active)	20.8%	-92.8% (active)	-11.6% (active)	-46.4% (active)
O=C(Cc1ccccc1)C(F)(F)F	95.4%	97.5%	104%	108%	103%	95.5%	108%	103%
